The results in this text go back to PubChem BioAssay AID504332 (National Center for Advancing Translational Sciences (NCATS), 2011).

The campaign covered roughly 350,000 compounds. About 31,000 (8.9%) were called active. Inconclusive results (about 15%) are left out. Many of the other results were omitted from the sample, so actives are more common in it than they were. Values without a mark were called inactive. Calls come from the whole dose curve; as a rule, active = well fitted inhibition curve with a large enough effect; inconclusive = small, poorly fitted or top-dose-only effect; inactive = no such curve, though single readings can be large or run the other way.
% is set by controls: 0 for no effect and ±100 for the full control effect; potency is the fitted concentration of half-maximal effect.

Histone-lysine N-methyltransferase EHMT2 (Homo sapiens), sequence (Q96KQ7 913-1193 limits assumed): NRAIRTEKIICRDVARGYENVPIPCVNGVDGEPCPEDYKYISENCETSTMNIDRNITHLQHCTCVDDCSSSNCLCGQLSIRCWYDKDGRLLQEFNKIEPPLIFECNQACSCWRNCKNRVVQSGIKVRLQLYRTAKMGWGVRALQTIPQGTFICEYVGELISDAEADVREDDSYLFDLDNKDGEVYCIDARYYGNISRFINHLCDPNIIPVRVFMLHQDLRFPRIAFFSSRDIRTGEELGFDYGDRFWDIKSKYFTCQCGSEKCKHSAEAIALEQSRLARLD

The assay has as its target Histone-lysine N-methyltransferase EHMT2 (Homo sapiens) (UniProt Q96KQ7). Kind of assay: qHTS Assay for Inhibitors of Histone Lysine Methyltransferase G9a. Note: nearly all actives have a fitted effect of over 75% in size. Particulars: G9a H3K9 monomethylation, AlphaScreen, 2 h; series mostly up to 59 µM; activity, negative = inhibition: at the top concentration. In outline: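 G9a (20 nM) preincubated 15 min RT with compounds, then 500 nM biotinylated H3K9 peptide and 20 uM SAM added; 2 h RT reaction. Monomethyl-H3K9 product detected by AlphaScreen with anti-H3K9me1 antibody, streptavidin donor and anti-rabbit IgG acceptor beads.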
For orientation: In qHTS, concentration-response curves come from the screen itself.
On to `Cc1ccc(-n2c(SCC(=O)c3ccccc3)nc3c([nH]c4ccccc43)c2=O)cc1`, for which the “activity, negative = inhibition” value was 8.15%.
Still for that read-out and setting: with `COc1ccc(Cn2c(=S)[nH]c3cc(C(=O)N4CCCCC4)ccc3c2=O)cc1` the figure was 22.6% [at 102 µM].
For `COc1ccccc1CN1CCC(CNC(=O)c2cnn(-c3ccccc3Cl)c2C2CCN(C(=O)OC(C)(C)C)CC2)CC1`, the “activity, negative = inhibition” value was -8.35%.
`COc1cc(/C=C2/C(=O)ON=C2C)ccc1OCc1cccc(F)c1`: the Potency is 50.1 µM (active).
In the case of `COc1ccccc1CNC(=O)C1CCN(S(=O)(=O)c2ccc3c(c2)CC(C)N3C(=O)C2CC2)CC1` (configuration not stated), the activity, negative = inhibition was 0.85% [at 102 µM].
Same read-out and setting: the figure for `COc1cc(CNCCSc2nnnn2C)ccc1OCc1ccc(Cl)cc1Cl` is -31.5%; for `COC(=O)N/N=C/c1cn(CCCOc2ccc(C)cc2)c2ccccc12` it is 22.5%.
As for `CCNS(=O)(=O)c1cc(-c2nnc(Nc3cccc(C(F)(F)F)c3)c3ccccc23)ccc1C`, the “activity, negative = inhibition” value was -24.3%.
Same read-out and setting: with `CSCCC(NC(=O)COc1ccccc1)C(=O)N(C)CC(=O)Nc1ccc(C)cc1` (configuration not stated) the figure was -0.305%.
Turning to `NS(=O)(=O)c1ccc(CCNC(=O)CN2C(=O)c3ccccc3S2(=O)=O)cc1`, the activity, negative = inhibition was -0.171% [at 102 µM].
For `O=C(C1CCN(C2CCN(Cc3cccc4c3OCO4)CC2)CC1)N1CCOCC1`, the “activity, negative = inhibition” value was 7.97% [at 102 µM].
Take `O=C(CSc1n[nH]c(-c2ccccc2)n1)N1CCCCC1`: the “activity, negative = inhibition” value was 3.52%.
Turning to `COC(=O)C1=CO[C@@H](O[C@@H]2O[C@H](CO)[C@@H](O)[C@H](O)[C@H]2O)C2C1C[C@H](O)[C@@H]2C` (some centres not stated), the “activity, negative = inhibition” value was 1.46% [at 2.33 µM].
As to `CC1Cc2ccccc2N1C(=O)CSc1nnc(-c2ccc(S(=O)(=O)N3CCCC3)cc2)n1C` (configuration not stated), the “activity, negative = inhibition” value is -19.1%.
Turning to `Cc1ccc(C2SCC(=O)N2c2ccccc2)cc1` (configuration not stated), the activity, negative = inhibition is -19.3% [at 102 µM].
Same read-out and setting: with `Brc1ccc2c(c1)NC(c1cccnc1)=NC(c1ccccc1)=N2` the figure was 1.49%.
As for `Cc1cccc(C)c1OCC(O)CN1CCCCC1` (configuration not stated), the activity, negative = inhibition is -21.2% [at 102 µM].
For `C=C(C)C1CC=C(C)/C(=N/NC(=O)CCCNc2cccc(C)c2)C1` (configuration not stated), the “activity, negative = inhibition” value is -9.82% [at 102 µM].
On to `COc1ccc(Cl)cc1NC(=O)CN(C)Cc1ccc(OC)c(OC)c1`, for which the Potency was 4.47 µM (active).
On to `Cc1ccc(OCCCC(=O)NC(C)c2ccccc2)c(C)c1` (configuration not stated), for which the activity, negative = inhibition is -28.9% [at 102 µM].
Regarding `COc1ccc(Cl)cc1NC(=O)C1CC(=O)N(c2ccc(F)cc2)C1` (configuration not stated), the activity, negative = inhibition was -1.46% [at 12.7 µM].
On to `Cc1ccc(S(=O)(=O)N(Cc2cccc([N+](=O)[O-])c2)C(=O)N2CCN(C)CC2)cc1`, for which the activity, negative = inhibition is 6.51% [at 2.33 µM].
As for `Cc1cc(C)nc(N/N=C/c2ccc([N+](=O)[O-])o2)n1`, the “activity, negative = inhibition” value is -49.2% [at 102 µM].
As to `c1cnc(Nc2nc(-c3ccc4ccccc4c3)cs2)nc1`, the “activity, negative = inhibition” value is 27.1% [at 12.7 µM].
As for `COC(=O)c1sc(=S)n(-c2ccccc2)c1N`, the Potency was 3.16 µM (active).
As for `COc1cc(C(=O)Nc2ncccc2C)ccc1OCC(=O)N1CCOCC1`, the “activity, negative = inhibition” value was 19.4%.
Still for that read-out and setting: the figure for `COc1ccccc1NC(=O)C1=C(C)Nc2nc(SCC(=O)c3ccc(C)cc3)nn2C1c1ccccc1C` (configuration not stated) is -0.656%.
In the case of `O=S(=O)(O)c1nc2ccccc2n1Cc1ccc(Cl)cc1Cl`, the “activity, negative = inhibition” value is -19.1%.
On the same count and under the same terms, with `O=C(NCc1cccnc1)C(=O)Nc1nc(-c2ccccc2)cs1` the figure was -6.58%.
On to `O=C1NC(=O)C2C1C(c1ccc([N+](=O)[O-])cc1)=NN2Cc1ccccc1` (configuration not stated), for which the Potency was 50.1 µM (active).
On to `CC(C)(C)SCCNC(=O)c1cccc([N+](=O)[O-])c1`, for which the “activity, negative = inhibition” value was -0.0873%.
For `O=C1N/C(=C/c2cccn2-c2ccccc2)C(=O)N1c1cccc(Cl)c1`, the Potency was 1 µM (active).
As for `OC(C#CCN1CCOCC1)(c1ccccc1)C1CCCCC1` (configuration not stated), the “activity, negative = inhibition” value is -18.1%.
Same read-out and setting: the figure for `COc1ccc(C)cc1NC(=O)COCc1cc(-c2cccs2)on1` is 8.56%; for `CC(=O)O[C@H]1CC[C@@]2(C)[C@@H](CC[C@@H]3[C@@H]2CC[C@]2(C)[C@@H](C(C)(C)O)C[C@@H]32)C1` it is -7.36% [at 2.33 µM]; for `CC(=O)c1ccc(NC(=O)CSc2nnc(NC(=O)Nc3ccccc3)s2)cc1` it is -21.1%.
For `CC(C(=O)Nc1ccc(O)c(C(=O)O)c1)N1C(=O)/C(=C/c2cccs2)SC1=S` (configuration not stated), the Potency was 35.5 µM (active).
As to `Cc1nnc(NC(=O)c2ccc3nccnc3c2)s1`, the Potency was 50.1 µM (active).
In the case of `O=C(NCc1ccco1)C(=O)c1cn(CC(=O)N2CCCCCC2)c2ccccc12`, the Potency is 50.1 µM (active).
Regarding `Cc1ccccc1CS(=O)(=O)CC1Nc2ccc(C(=O)NCc3ccc(Cl)cc3)cc2NC1=O` (configuration not stated), the Potency was 10 µM (active).
`Cc1cc(OCCN2CCCC2)cc(C(C)C)c1`: the Potency is 11.2 µM (active).
Regarding `COc1ccccc1NC(=O)c1cc(N2C(=O)C3C4CCC(C4)C3C2=O)ccc1Cl` (configuration not stated), the “activity, negative = inhibition” value was -0.617%.
`CC(C(=O)NC1CCCC1)N1CCN(S(=O)(=O)c2ccccc2Cl)CC1` (configuration not stated): the “activity, negative = inhibition” value was 1.28% [at 0.501 µM].
Consider `COc1ccccc1-c1ccnc2[nH]n(-c3ccccc3)c(=O)c12`, for which the “activity, negative = inhibition” value was -27.4%.
As to `COc1ccc(CNC(=O)c2cc(C(=O)C3CC3)c[nH]2)cc1`, the “activity, negative = inhibition” value was 36.9% [at 102 µM].
`CC(C)(C)NC(=O)NCc1ccco1`: the “activity, negative = inhibition” value is 9.25% [at 102 µM].
As for `COc1cc2ccccc2cc1C(=O)Nc1ccc(NC(=O)c2cccs2)cc1`, the activity, negative = inhibition is 28.3% [at 102 µM].
